± gives the standard deviation.
What was measured:
Conditions in all cases: modulator concentration 10 µM
[1] = test system: RAW-Dual (murine macrophage reporter line); test: NF-kB reporter (SEAP) activity fold change vs agonist alone; higher = enhanced NF-kB activity
Outline: (§1)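 In 384-well plates holding 50 000 RAW-Dual murine macrophage reporter cells per well, compound at 10 μM final was pre-incubated for 1 hour at 37 °C, after which a PRR agonist was added overnight. Supernatant SEAP read with QUANTI-Blue at 620 nm absorbance reported NF-κB, and Lucia luciferase read with QUANTI-Luc luminescence reported IRF. Fold change values come from dividing each reporter signal by the mean of agonist-only control wells on the same plate, averaged over replicate plates with propagated errors.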

[2] = test system: RAW-Dual (murine macrophage reporter line); test: IRF reporter (Lucia luciferase) activity fold change vs agonist alone; higher = enhanced IRF activity
Outline: as §1

[3] = test system: RAW-Dual (murine macrophage reporter line); test: viability score (confluency relative to resting cells, overnight) (fraction); higher = more viable, active = viable (0.7 or more)
Outline: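 RAW-Dual macrophages in 384-well plates were exposed overnight to compound at 10 μM final. Confluency was imaged with IncuCyte, and two confluency masks were generated with IncuCyte software over all imaged wells. The viability score is confluency expressed relative to resting cells. Compounds were called viable if both masks exceeded 70% of resting cells.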

[4] = agonist: CpG ODN 1826 0.5 ug/mL

Structure (SMILES) | NF-kB reporter [1, 4] | NF-kB reporter ([1]; agonist: LPS 0.1 ug/mL) | NF-kB reporter ([1]; agonist: MPLA […]) | IRF reporter ([2]; agonist: 3'3'-cGAMP 10 ug/mL) | IRF reporter ([2]; agonist: LPS 0.1 ug/mL) | IRF reporter ([2]; agonist: MPLA […]) | viability score [3]
O=C(c1ccc(C(F)(F)F)nc1)N1CC(n2cc(C3CC3)nn2)C1 | 0.889 ± 0.073 | 0.931 ± 0.095 | 1.13 ± 0.082 | 1.01 ± 0.071 | 1.06 ± 0.15 | 1.08 ± 0.29 | 0.942 (active)
CCCCCCCCCCCC(CC1OC(=O)C1CCCCCC)OC(=O)C(CC(C)C)NC=O (configuration not stated) | 1.55 ± 0.37 | 1.04 ± 0.092 | 0.364 ± 0.07 | 0.475 ± 0.023 | 1.61 ± 0.19 | 0.197 ± 0.065 | 0.943 (active)
CCc1ccc(NC(=O)CSc2nc3c([nH]c4ccccc43)c(=O)n2C)cc1 | 0.809 ± 0.053 | 0.745 ± 0.06 | 0.776 ± 0.061 | 1 ± 0.08 | 1.13 ± 0.14 | 1.07 ± 0.18 | 0.483 (inactive)
OC(c1cc(C(F)(F)F)nc2c(C(F)(F)F)cccc12)C1CCCCN1 (configuration not stated) [Prestw-126] | 0.781 ± 0.051 | 0.973 ± 0.1 | 0.887 ± 0.059 | 1.13 ± 0.076 | 2.89 ± 0.33 | 1.75 ± 0.16 | 0.0879 (inactive)
CN(C)C(=O)c1cc2cnc(Nc3ccc(N4CCNCC4)cn3)nc2n1C1CCCC1 | 0.832 ± 0.036 | 0.887 ± 0.11 | 0.941 ± 0.071 | 0.987 ± 0.046 | 1.35 ± 0.29 | 1.53 ± 0.49 | 0.711 (active)
Fc1ccccc1C=NNc1nc(-c2ccccc2)cc(-c2ccccc2)n1 | 1.03 ± 0.25 | 1.19 ± 0.094 | 1.05 ± 0.17 | 1.01 ± 0.028 | 1.14 ± 0.15 | 1.51 ± 0.37 | 1 (active)
O=C1CCCc2[nH]ccc21 | 1.03 ± 0.12 | 1.03 ± 0.11 | 1.01 ± 0.092 | 1.02 ± 0.084 | 1.04 ± 0.094 | 0.998 ± 0.21 | 0.999 (active)
NCC(O)(c1ccc(Cl)cc1)c1ccc(Cl)cc1 | 0.85 ± 0.14 | 1.12 ± 0.12 | 1.03 ± 0.11 | 1.01 ± 0.036 | 1.32 ± 0.25 | 1.41 ± 0.22 | 0.996 (active)
O=C(O)CCc1nc(-c2ccccc2)c(-c2ccccc2)o1 | 1.05 ± 0.079 | 0.998 ± 0.066 | 1.03 ± 0.023 | 0.931 ± 0.055 | 0.976 ± 0.12 | 1.03 ± 0.15 | 0.991 (active)
O=C(Nc1cc(N2CCN(Cc3ccccc3)CC2)ncn1)c1ccc2ccccc2n1 | 0.528 ± 0.04 | 0.984 ± 0.077 | 0.846 ± 0.036 | 0.94 ± 0.049 | 1.07 ± 0.067 | 1.24 ± 0.23 | 1.01 (active)
COc1cc(Nc2ncc(F)c(Nc3ccc4c(n3)N(COP(=O)(O)O)C(=O)C(C)(C)O4)n2)cc(OC)c1OC | 0.724 ± 0.063 | 0.825 ± 0.072 | 1.12 ± 0.1 | 0.869 ± 0.098 | 1.18 ± 0.22 | 1.25 ± 0.35 | 0.931 (active)
COc1cc(C=NNC(=O)CSc2ccccn2)cc(Cl)c1O | 1.16 ± 0.073 | 1.02 ± 0.15 | 0.953 ± 0.026 | 1.04 ± 0.042 | 0.95 ± 0.12 | 0.94 ± 0.18 | 1 (active)
COc1cc(C=C2NC(=O)NC2=O)cc(I)c1OCc1ccccc1 | 0.986 ± 0.082 | 1.09 ± 0.066 | 0.93 ± 0.098 | 1.05 ± 0.025 | 1.37 ± 0.15 | 1.12 ± 0.23 | 1.01 (active)
COCCCC/C(=N\OCCN)c1ccc(C(F)(F)F)cc1.O=C(O)/C=C\C(=O)O | 0.903 ± 0.072 | 0.902 ± 0.042 | 1.23 ± 0.15 | 0.829 ± 0.04 | 1.42 ± 0.083 | 1.67 ± 0.14 | 0.985 (active)
CC(Oc1ccccc1)C(=O)NCc1cc(-c2ccncc2)n(C2CCCC2)n1 (configuration not stated) | 1.35 ± 0.1 | 1.24 ± 0.11 | 1.13 ± 0.12 | 1.02 ± 0.067 | 1.02 ± 0.064 | 1.12 ± 0.086 | 1 (active)
COc1ccc(C(=O)Oc2ccc(-c3ccc(C)cc3)cc2)cc1OC | 0.744 ± 0.058 | 0.892 ± 0.042 | 1 ± 0.09 | 0.957 ± 0.069 | 1.22 ± 0.09 | 1.27 ± 0.15 | 0.996 (active)
COC(=O)c1ccc2c(c1)NC(=O)/C2=C(\Nc1ccc(N(C)C(=O)CN2CCN(C)CC2)cc1)c1ccccc1 | 1.34 ± 0.2 | 1.18 ± 0.27 | 1.02 ± 0.063 | 0.325 ± 0.024 | 0.851 ± 0.14 | 0.474 ± 0.041 | 0.998 (active)
COc1ccc(OC)c(C=NNC(=O)c2cc(C)oc2C)c1 | 0.912 ± 0.16 | 0.925 ± 0.098 | 0.877 ± 0.067 | 0.936 ± 0.044 | 1.26 ± 0.22 | 1.25 ± 0.2 | 0.566 (inactive)

Structure (SMILES) | NF-kB reporter [1, 4] | NF-kB reporter ([1]; agonist: LPS 0.1 ug/mL) | NF-kB reporter ([1]; agonist: MPLA […]) | IRF reporter ([2]; agonist: 3'3'-cGAMP 10 ug/mL) | IRF reporter ([2]; agonist: LPS 0.1 ug/mL) | IRF reporter ([2]; agonist: MPLA […]) | viability score [3]
O=C1c2ccc(-c3ccc4c(c3)C(=O)N(CCO)C4=O)cc2C(=O)N1CCO | 0.94 ± 0.078 | 1.03 ± 0.063 | 0.912 ± 0.1 | 0.934 ± 0.048 | 1.33 ± 0.09 | 1.24 ± 0.3 | 1 (active)
Cc1cccc(C)c1OCC(C)N.Cl (configuration not stated) | 1.17 ± 0.25 | 1.25 ± 0.23 | 0.953 ± 0.058 | 0.89 ± 0.061 | 1.33 ± 0.29 | 1.04 ± 0.13 | 0.968 (active)
CC(=NOCON=C(C)c1ccc(F)cc1F)c1ccc(F)cc1F | 0.843 ± 0.067 | 0.907 ± 0.062 | 0.974 ± 0.086 | 0.991 ± 0.05 | 1.39 ± 0.085 | 1.53 ± 0.15 | 1 (active)
CCc1ccc(CCOc2ccc(CC3SC(=O)NC3=O)cc2)nc1.Cl (configuration not stated) | 1.34 ± 0.27 | 1.04 ± 0.12 | 0.983 ± 0.062 | 0.736 ± 0.028 | 1.22 ± 0.18 | 1.19 ± 0.097 | 0.997 (active)
CC[C@@H]([C@H](C)O)n1ncn(-c2ccc(N3CCN(c4ccc(OC[C@@H]5CO[C@@](Cn6cncn6)(c6ccc(F)cc6F)C5)cc4)CC3)cc2)c1=O | 0.947 ± 0.14 | 0.893 ± 0.068 | 1.07 ± 0.1 | 1.1 ± 0.055 | 1.18 ± 0.091 | 1.36 ± 0.12 | 1.02 (active)
Cc1cc2nc(SCc3cc4c(cc3Cl)OCO4)[nH]c2cc1C | 0.749 ± 0.065 | 0.976 ± 0.047 | 0.91 ± 0.094 | 0.636 ± 0.042 | 1.2 ± 0.083 | 1.25 ± 0.12 | 1.01 (active)
O=C(CCN1C(=O)c2cccc([N+](=O)[O-])c2C1=O)Nc1ccc(Cl)cc1 | 0.886 ± 0.073 | 1.02 ± 0.058 | 0.899 ± 0.077 | 0.848 ± 0.022 | 1.4 ± 0.16 | 1.14 ± 0.23 | 1.01 (active)
Cc1cccc(NC(=O)Cc2nnc(NC(=O)Nc3ccc(F)cc3)s2)c1 | 1.02 ± 0.11 | 1.03 ± 0.059 | 0.917 ± 0.055 | 1 ± 0.051 | 1.53 ± 0.12 | 1.11 ± 0.15 | 1.01 (active)
CCOC(=O)C1=C(C)NC(C)=C(C(=O)OC)C1c1ccco1 (configuration not stated) | 1.03 ± 0.17 | 0.955 ± 0.1 | 1.03 ± 0.086 | 0.95 ± 0.037 | 1.14 ± 0.18 | 1.2 ± 0.25 | 1.01 (active)
Cn1c(=O)cc(N2CCC[C@@H](N)C2)n(Cc2cc(F)ccc2C#N)c1=O.O=C(O)CCC(=O)O | 0.0816 ± 0.0048 | 0.119 ± 0.014 | 0.376 ± 0.039 | 0.0243 ± 0.0016 | 0.262 ± 0.076 | 0.205 ± 0.069 | 0.128 (inactive)
CC[C@H](C)C(=O)O[C@H]1CCC=C2C=C[C@H](C)[C@H](CC[C@@H]3C[C@@H](O)CC(=O)O3)[C@H]21 | 1.34 ± 0.13 | 1.57 ± 0.14 | 1.04 ± 0.063 | 0.751 ± 0.051 | 1.01 ± 0.061 | 1.1 ± 0.085 | 0.935 (active)
CC(=O)Nc1ccc(C(=O)Nc2ccc(Cl)cn2)cc1 | 1.16 ± 0.099 | 1.1 ± 0.085 | 1.09 ± 0.11 | 0.942 ± 0.04 | 0.94 ± 0.086 | 1.09 ± 0.15 | 1.04 (active)
CCOC(=O)N1CCN(C(=O)CSc2ccc(-c3ccccc3)nn2)CC1 | 1.15 ± 0.086 | 1.05 ± 0.055 | 1.09 ± 0.06 | 0.931 ± 0.051 | 0.96 ± 0.1 | 0.906 ± 0.073 | 0.993 (active)
COc1ccc(OC)c(-c2csc(NC(=O)Cc3ccc(F)cc3)n2)c1 | 0.902 ± 0.097 | 0.944 ± 0.069 | 1.12 ± 0.1 | 1.1 ± 0.078 | 1.2 ± 0.18 | 1.38 ± 0.36 | 0.998 (active)
OCCN1CCN(CCCN2c3ccccc3Sc3ccc(Cl)cc32)CC1 | 1.21 ± 0.051 | 0.614 ± 0.069 | 0.894 ± 0.077 | 3.18 ± 0.17 | 1.32 ± 0.18 | 1.49 ± 0.42 | 0.907 (active)
CCC(Oc1ccccc1)C(=O)Nc1cc([N+](=O)[O-])ccc1C (configuration not stated) | 0.91 ± 0.059 | 0.865 ± 0.073 | 0.987 ± 0.036 | 0.902 ± 0.042 | 0.997 ± 0.11 | 0.973 ± 0.14 | 1 (active)
CCCCc1nc(Cl)c(CO)n1Cc1ccc(-c2ccccc2-c2nnn[nH]2)cc1 [Prestw-1433] | 1.2 ± 0.29 | 1.08 ± 0.054 | 1.02 ± 0.065 | 0.944 ± 0.034 | 1.29 ± 0.14 | 1.32 ± 0.19 | 1 (active)
Cc1cn(-c2cc(NC(=O)c3ccc(C)c(Nc4nccc(-c5cnccn5)n4)c3)cc(C(F)(F)F)c2)cn1 | 0.892 ± 0.22 | 1.17 ± 0.059 | 0.982 ± 0.063 | 0.867 ± 0.032 | 0.943 ± 0.11 | 1.19 ± 0.33 | 0.988 (active)

Reference: the supplement of paper PMC10646978
